# Shown is part of a subset that was picked to be rich in hits.
# HIV RNase H inh-1 – inhibitors of HIV-1 reverse transcriptase RNase H | inhibition, % at 10 µM | RT-RNase H RNA/DNA duplex cleavage, fluorescence | actives 1.9% (n = 65,000) | P04585; in the data active = inhibition above about 50%
# HIV RNase H inh-2 – confirmation of HIV-1 reverse transcriptase RNase H inhibitors; shares compounds with HIV RNase H inh-1; Recombinant RT RNase H, fluorescent RNA/DNA duplex cleavage; inhibition, % at 10 µM; actives 39% (n = 1,000); AID 651; in the data active = inhibition above about 48%; inconclusive = no clear call, values can overlap the other calls
# Starred values were filed as active, the others as inactive; ? = inconclusive.
SMILES,HIV RNase H inh-1,others
COc1ccc(C2=Nn3c(nnc3-c3ccccn3)SC2)cc1,-9,
COc1cc(C(=O)Nc2cc(-c3nc4cc(C)ccc4o3)ccc2C)cc(OC)c1OC,8,
C/C(N)=C(/C#N)C(=O)CSc1nnnn1-c1ccc(C)cc1C,-56,
CC(=O)NC(c1ccco1)c1ccc2cccnc2c1O (configuration not stated),-6,
Cn1cnc2c(sc3nc(N4CCOCC4)c4c(c32)CC(C)(C)OC4)c1=O,-38,
Cc1ccc(C(CC(=O)N2CCOCC2)c2ccco2)cc1 (configuration not stated),-2,
COc1cccc(OCC(=O)Nc2c(C(=O)Nc3ccc(OC)cc3OC)oc3ccccc23)c1,89*,HIV RNase H inh-2=93*
CC1CCc2nn(CC(=O)NCCN3CCCCC3C)cc2C1 (configuration not stated),0,
Cc1cc2nn(-c3cccc4ccccc34)nc2cc1N,67*,HIV RNase H inh-2=22
COc1cc(C2C(C#N)=C(N)Oc3cc(C)n(CCc4ccccc4)c(=O)c32)cc2c1OCO2 (configuration not stated),77*,HIV RNase H inh-2=28
Cc1oc(C(=O)O)cc1CSc1nnc(-c2ccccc2)n1C,5,
CCOc1ccc(-c2nnc3sc(COc4ccccc4)nn23)cc1,-10,
CC1=C(C(=O)NCCN2CCN(C)CC2)C2(CCC(C)CC2)OC1=O (configuration not stated),-1,
CC(C)(C)n1nnnc1C(c1cccnc1)N1CCN(C(=O)c2ccco2)CC1 (configuration not stated),3,
O=S(=O)(c1ccc2nc(-c3ccco3)c(-c3ccco3)nc2c1)N1CCOCC1,76*,HIV RNase H inh-2=26
Cc1cccn2cc(CCNC(=O)c3ccc(Br)o3)nc12,-45,
O=C(OCCN1C(=O)c2ccccc2C1=O)c1cccc(OC(F)F)c1,-65,
NC1C2CN(c3nc4c(cc3F)c(=O)c(C(=O)O)cn4-c3ccc(F)cc3F)CC12 (configuration not stated),21,
Cc1cc(NC(=O)CSc2nc(C3CC3)nc3sc4c(c23)CCC(C)C4)no1 (configuration not stated),70*,HIV RNase H inh-2=97*
COC(=O)c1ccccc1NC(=O)c1noc2c1CC(C(C)(C)C)CC2 (configuration not stated),-3,
COc1ccc(C2C(C#N)=C(N)Oc3cc(C)n(CCN4CCOCC4)c(=O)c32)cc1OC (configuration not stated),-16,
Cc1cc(NC(=O)c2cc(C)on2)n(-c2ccccc2)n1,75*,HIV RNase H inh-2=50
COC(=O)c1ccc2c(c1)S(=O)(=O)NC(=NCc1ccco1)S2,2,
COc1ccc(CCNCc2csc3nc4ccccc4n23)cc1OC,-19,
O=C(CSc1ncnc2c1oc1ccccc12)Nc1ccccc1C(F)(F)F,-5,
SMILES,HIV RNase H inh-1,others
CC(CNS(=O)(=O)c1cc(Cl)ccc1Cl)CN(C)C (configuration not stated),2,
CCOc1cccc(-c2nnc3sc(-c4cc(OC)c(OC)c(OC)c4)nn23)c1,-3,
CCOC(=O)CCc1c(C)nc(SCCCn2c(=O)[nH]c3ccccc32)c(C#N)c1C,86*,HIV RNase H inh-2=20
COc1ccc(C2(O)CCN(CCCCOc3ccccc3)CC2)cc1,2,
O=C(c1ccc2c3c(cccc13)C(=O)N(O)C2=O)N1CCCCC1,80*,HIV RNase H inh-2=70*
Cc1nc2ccc(Cl)cn2c1P(=S)(N1CCOCC1)N1CCOCC1,-16,
Oc1c(/C=N/c2ncn[nH]2)ccc2ccccc12,-4,
CC(C)[C@H]1C(=O)N2CCC[C@H]2[C@]2(O)O[C@](NC(=O)[C@@H]3C=C4c5cccc6[nH]cc(c56)C[C@H]4N(C)C3)(C(C)C)C(=O)N12,1,
CC(=O)NC(CCS(C)(=O)=O)C(=O)N1CCc2ccccc21 (configuration not stated),-2,
Cc1cc(C)c(NC(=O)Cn2c(=O)n(Cc3ccco3)c(=O)c3ccccc32)c(C)c1,69*,HIV RNase H inh-2=73*
O=C1c2cccc3c(Cl)ccc(c23)C(=O)N1O,-12,
O=C1C2ON(c3ccccc3)C(c3cccnc3)C2C(=O)N1c1ccc(Cl)c(Cl)c1 (configuration not stated),0,
COc1cccc(/C=N/n2c(SC)nnc2-c2ccccc2)c1O,-3,
CCN(CC)CCCNC(CC(=O)O)C(=O)O (configuration not stated),-6,
N#CC1=C2SCN(c3ccccc3)CN2C(=O)CC1c1c(Cl)cccc1Cl (configuration not stated),38,
COc1cc(C)c(S(=O)(=O)n2ccc(C)n2)cc1C,-93,
C=CCOn1c(=O)c(=O)n(OCc2ccccc2)c2ccccc21,-6,
CCN(CC)C(=O)C1=C(C)Nc2nnnn2C1c1cccnc1 (configuration not stated),-9,
COc1cccc(-c2nc(-c3ccc(NC(=O)c4cccnc4)cc3)no2)c1,-1,
CN(C)S(=O)(=O)c1cccc(COC(=O)C2=COCCO2)c1,13,
CC(C)(O)C#Cc1ccc(C(=O)NCc2cccs2)s1,65*,HIV RNase H inh-2=38
Cc1cccc(C)c1N1C(=O)c2ccccc2C1=O,-24,
CC1CN(c2nc3ccccc3nc2C(C#N)C(=O)NCc2ccc3c(c2)OCO3)CC(C)O1 (configuration not stated),31,
CCC1(C)Cc2c(sc3c2c(=O)n(C)c2nnc(SCc4ccc5c(c4)OCO5)n32)CO1 (configuration not stated),58*,HIV RNase H inh-2=75*
CCOc1ccc(N=C(NC#N)SCC(=O)NC2CC2)cc1,-5,
SMILES,HIV RNase H inh-1,others
NC(CO)C(=O)NNCc1ccc(O)c(O)c1O (configuration not stated),30,HIV RNase H inh-2=32
Cc1cc(C)cc(OCC(=O)NCC2CCCO2)c1 (configuration not stated),-31,
Cn1c(=O)n(C)c2cc(S(=O)(=O)N3CCOCC3)ccc21,-6,
Cc1cccc(Cn2c(=O)n(Cc3ccco3)c(=O)c3ccccc32)c1,-40,
CCOC(=O)NC1(C(F)(F)F)NC(=O)N(C2CCCCC2)C1=O (configuration not stated),-8,
O=C(Cn1c(=O)oc2cc(S(=O)(=O)N3CCCC3)ccc21)NC1CCCc2ccccc21 (configuration not stated),65*,HIV RNase H inh-2=76*
C=CCN1C(=O)C2C(C(=O)NC)C3(C)C=CC2(O3)C1C(=O)NCc1ccc(OC)cc1 (configuration not stated),6,
O=C(COC(=O)c1ccc[nH]c1=O)NCC1CCCO1 (configuration not stated),-1,
c1ccc(-n2nnc3cnccc32)cc1,-24,
O=C(C1CC1)N1CCc2cc(S(=O)(=O)N(CCO)Cc3ccccc3)ccc21,-18,
CCn1cc(C(=O)NCc2ccco2)c(=O)c2cc(S(=O)(=O)N3CCc4ccccc4C3)ccc21,65*,HIV RNase H inh-2=63*
CC1CCN(S(=O)(=O)c2ccc(NC(=O)Cn3nnc(-c4ccccc4)n3)cc2)CC1,70*,HIV RNase H inh-2=68*
C/C=C/Cn1c(SCc2ccc(Cl)cc2)nc2c1c(=O)[nH]c(=O)n2C,45,
O=C(O)c1cccc(S(=O)(=O)N2CCOCC2)c1,1,
NC(=O)c1oc2ccccc2c1NC(=O)c1nc2ccccc2s1,5,
CCOC(=O)N1CCN(c2nc(-c3ccc(OC)cc3)no2)CC1,-1,
Cc1nc(N2CCN(c3ccccc3)CC2)[nH]c(=O)c1Cc1cccc2ccccc12,63*,HIV RNase H inh-2=-8
O=c1c2ccccc2cnn1-c1nc2ccccc2s1,-12,
NC(=O)N1CC(O)CC1C(=O)Nc1ccc(Cl)c(Cl)c1 (configuration not stated),-1,
O=C(NCc1cccs1)C(Cc1ccccc1)n1cccc1 (configuration not stated),2,
CC(CC(=O)O)CC(=O)Nc1ccccc1C(=O)O (configuration not stated),-1,
c1ccc2c(c1)CCCN2Cc1nnnn1C1CCCC1,-8,
COC(=O)C1=C(C)N(CC2CCCO2)C(=O)C1 (configuration not stated),1,
CCOC(=O)CCc1c(C)nc(SCCN2CCCC2)c(C#N)c1C,4,
CC1=NC(C(F)(F)F)(C(F)(F)F)C(C#N)=C(C)N1,-7,
CC(C)N(C(=O)CSc1nnnn1C1CCCC1)C(C)C,-2,
O=C(NC1CCCCC1)c1ccc(CNc2ccccc2)o1,2,
